Measured values: PubChem BioAssay (NCATS)
Results filed as inconclusive are left out. Active and inactive are the calls of the source. Calls follow the shape of the dose curve; as a rule, active = well fitted cell-killing curve with a large enough effect; inconclusive = small, poorly fitted or top-dose-only effect, or effect the other way; inactive = flat fitted curve, though single readings scatter.

Key:
Test in all cases: Primary qHTS to identify gynecologic anti-cancer compounds using libraries of approved drugs and bioactive compounds (AID 1345084); also: nearly all actives have a fitted effect of over 55% in size
CAOV3 = conditions: Gynecologic cancer cell panel viability, ATPlite luminescence, 48 h; series mostly up to 57.5 µM
Outline: (§1)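 Luminescence from the ATPlite ATP-monitoring reagent indicates viable cell number; lower signal means cytotoxicity. Cells received compound 16 h after seeding and were exposed for 48 h across five concentrations.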

CASKI = conditions: Gynecologic cancer cell panel viability, ATPlite luminescence, 48 h; series mostly up to 57.5 µM
Outline: as §1

Es-2 = conditions: Gynecologic cancer cell panel viability, ATPlite luminescence, 48 h; series mostly up to 57.5 µM
Outline: as §1

HeLa = conditions: Gynecologic cancer cell panel viability, ATPlite luminescence, 48 h; series mostly up to 57.5 µM
Outline: as §1

Hek293T = conditions: Gynecologic cancer cell panel viability, ATPlite luminescence, 48 h, control line for the selectivity index; series mostly up to 57.5 µM
Outline: as §1

JEG-3 = conditions: Gynecologic cancer cell panel viability, ATPlite luminescence, 48 h; series mostly up to 57.5 µM
Outline: as §1

OV90 = conditions: Gynecologic cancer cell panel viability, ATPlite luminescence, 48 h; series mostly up to 57.5 µM
Outline: as §1

PA-1 = conditions: Gynecologic cancer cell panel viability, ATPlite luminescence, 48 h; series mostly up to 57.5 µM
Outline: as §1

SKOV3 = conditions: Gynecologic cancer cell panel viability, ATPlite luminescence, 48 h; series mostly up to 57.5 µM
Outline: as §1

Tov-21-G = conditions: Gynecologic cancer cell panel viability, ATPlite luminescence, 48 h; series mostly up to 57.5 µM
Outline: as §1

Tov112D = conditions: Gynecologic cancer cell panel viability, ATPlite luminescence, 48 h; series mostly up to 57.5 µM
Outline: as §1
% is scaled to controls: 0 for no effect and ±100 for the full control effect.

C=C1[C@@H]2CC[C@@]3(C)[C@H](c4ccoc4)OC(=O)C[C@]13O[C@H]1CC(=O)C(C)(C)[C@H](CC(=O)OC)[C@]12C
inactive: Potency (CAOV3) | Potency (CASKI) | Potency (Es-2) | Potency (HeLa) | Potency (Hek293T) | Potency (JEG-3) | Potency (OV90) | Potency (PA-1) | Potency (SKOV3) | Potency (Tov-21-G) | Potency (Tov112D)

CC(=O)OC1C(O)C(C)=C(CCC(C)CC(=O)O)C2(C)CCCC(C)(C)C12 (stereo unspecified)
inactive: Potency (CAOV3) | Potency (CASKI) | Potency (Es-2) | Potency (HeLa) | Potency (Hek293T) | Potency (JEG-3) | Potency (OV90) | Potency (PA-1) | Potency (SKOV3) | Potency (Tov-21-G) | Potency (Tov112D)

C=C(C)[C@H]1C[C@@H](O)C(=C)CC[C@@H](O)C(=C)[C@@H](O)C1
inactive: Potency (CAOV3) | Potency (CASKI) | Potency (Es-2) | Potency (HeLa) | Potency (Hek293T) | Potency (JEG-3) | Potency (OV90) | Potency (PA-1) | Potency (SKOV3) | Potency (Tov-21-G) | Potency (Tov112D)

O=C(O)[C@H]1CCCC[C@H]1C(=O)N1CCc2ccccc2[C@H]1CN1C(=O)c2ccccc2C1=O
inactive: Potency (CAOV3) | Potency (CASKI) | Potency (Es-2) | Potency (HeLa) | Potency (Hek293T) | Potency (JEG-3) | Potency (OV90) | Potency (PA-1) | Potency (SKOV3) | Potency (Tov-21-G) | Potency (Tov112D)

Nc1nonc1C(=Nc1ccc(F)c(Cl)c1)NO
inactive: Potency (CAOV3) | Potency (CASKI) | Potency (Es-2) | Potency (HeLa) | Potency (Hek293T) | Potency (JEG-3) | Potency (OV90) | Potency (PA-1) | Potency (SKOV3) | Potency (Tov-21-G) | Potency (Tov112D)

CC(C)(C)NCc1cc(Nc2ccnc3cc(Cl)ccc23)c2c(c1O)CCCC2
inactive: activity change, negative = cytotoxicity (CAOV3) -2.51% [at 0.462 µM] | activity change, negative = cytotoxicity (CASKI) 10.8% [at 0.462 µM] | activity change, negative = cytotoxicity (Es-2) 6.55% [at 0.462 µM] | activity change, negative = cytotoxicity (HeLa) 9.09% [at 0.462 µM] | activity change, negative = cytotoxicity (Hek293T) -0.834% [at 0.462 µM] | activity change, negative = cytotoxicity (JEG-3) 2.67% [at 0.462 µM] | activity change, negative = cytotoxicity (OV90) 12.6% [at 0.462 µM] | activity change, negative = cytotoxicity (PA-1) 0.938% [at 0.462 µM] | activity change, negative = cytotoxicity (SKOV3) 4.41% [at 0.462 µM] | activity change, negative = cytotoxicity (Tov-21-G) 8.34% [at 0.462 µM] | activity change, negative = cytotoxicity (Tov112D) 20.2% [at 0.462 µM]

COc1cc(C2c3cc(O)c(OC)cc3CC(CO)C2CO)ccc1O (stereo unspecified)
inactive: Potency (CAOV3) | Potency (CASKI) | Potency (Es-2) | Potency (HeLa) | Potency (Hek293T) | Potency (JEG-3) | Potency (OV90) | Potency (PA-1) | Potency (SKOV3) | Potency (Tov-21-G) | Potency (Tov112D)

C=C1C(OC(C)=O)C(=O)C2C(C)(C)C(OC(C)=O)CCC2(C)C1CC(OC(C)=O)/C(C)=C/COC(C)=O (stereo unspecified)
inactive: Potency (CAOV3) | Potency (CASKI) | Potency (Es-2) | Potency (HeLa) | Potency (Hek293T) | Potency (JEG-3) | Potency (OV90) | Potency (PA-1) | Potency (SKOV3) | Potency (Tov-21-G) | Potency (Tov112D)

CO[C@H]1C=C2C(CC[C@H](O[C@@H]3O[C@H](CO)[C@@H](O)[C@@H](O)[C@H]3O)C2(C)C)[C@]2(C)CC[C@]3(C)C([C@H](C)C(O)C(C=C(C)C)O[C@@H]4O[C@H](CO)[C@@H](O)[C@@H](O)[C@H]4O)CC[C@@]3(C)C12 (stereo partly specified)
inactive: activity change, negative = cytotoxicity (CAOV3) 7.91% [at 11.6 µM] | activity change, negative = cytotoxicity (CASKI) -4.92% [at 11.6 µM] | activity change, negative = cytotoxicity (Es-2) 2.74% [at 11.6 µM] | activity change, negative = cytotoxicity (HeLa) 0.609% [at 11.6 µM] | activity change, negative = cytotoxicity (Hek293T) 12.3% [at 11.6 µM] | activity change, negative = cytotoxicity (JEG-3) -6.82% [at 11.6 µM] | activity change, negative = cytotoxicity (OV90) 5.72% [at 11.6 µM] | activity change, negative = cytotoxicity (PA-1) -0.818% [at 11.6 µM] | activity change, negative = cytotoxicity (SKOV3) -12.6% [at 11.6 µM] | activity change, negative = cytotoxicity (Tov-21-G) 4% [at 11.6 µM] | activity change, negative = cytotoxicity (Tov112D) 2.11% [at 11.6 µM]

COCCN(C)Cc1ccc2nc3sc(C(=O)N(C)C4CCCCC4)cn3c2c1
inactive: Potency (CAOV3) | Potency (CASKI) | Potency (Es-2) | Potency (HeLa) | Potency (Hek293T) | Potency (JEG-3) | Potency (OV90) | Potency (PA-1) | Potency (SKOV3) | Potency (Tov-21-G) | Potency (Tov112D)

COc1ccc(C)c2sc(NC(=O)c3ccncc3)nc12
inactive: Potency (CAOV3) | Potency (CASKI) | Potency (Es-2) | Potency (HeLa) | Potency (Hek293T) | Potency (JEG-3) | Potency (OV90) | Potency (PA-1) | Potency (SKOV3) | Potency (Tov-21-G) | Potency (Tov112D)

C[C@@H]1O[C@@H](O[C@@H]2[C@@H](O)[C@@H](O)[C@H](O[C@@H]3[C@@H](O)[C@@H](O[C@]4(CO)O[C@H](CO)[C@@H](O)[C@@H]4OC(=O)/C=C/c4ccc(O)cc4)O[C@H](CO)[C@H]3OC(=O)/C=C/c3ccc(O)cc3)O[C@H]2C)[C@H](O)[C@H](O)[C@H]1O
inactive: activity change, negative = cytotoxicity (CAOV3) 16.9% [at 11.6 µM] | activity change, negative = cytotoxicity (CASKI) -0.379% [at 11.6 µM] | activity change, negative = cytotoxicity (Es-2) 1.92% [at 11.6 µM] | activity change, negative = cytotoxicity (HeLa) 11% [at 11.6 µM] | activity change, negative = cytotoxicity (Hek293T) 1.13% [at 11.6 µM] | activity change, negative = cytotoxicity (JEG-3) -6.75% [at 11.6 µM] | activity change, negative = cytotoxicity (OV90) 7.74% [at 11.6 µM] | activity change, negative = cytotoxicity (PA-1) -5.64% [at 11.6 µM] | activity change, negative = cytotoxicity (SKOV3) -21.8% [at 11.6 µM] | activity change, negative = cytotoxicity (Tov-21-G) -2.88% [at 11.6 µM] | activity change, negative = cytotoxicity (Tov112D) -1.04% [at 11.6 µM]

N#CCc1ccc(O)cc1O[C@@H]1O[C@H](CO)[C@@H](O)[C@H](O)[C@H]1O
inactive: Potency (CAOV3) | Potency (CASKI) | Potency (Es-2) | Potency (HeLa) | Potency (Hek293T) | Potency (JEG-3) | Potency (OV90) | Potency (PA-1) | Potency (SKOV3) | Potency (Tov-21-G) | Potency (Tov112D)

C=C1C[C@]23C[C@H]1CC[C@H]2[C@]1(C)CCC[C@@]2(CO)C(=O)O[C@H]([C@H]21)[C@@H]3O
inactive: Potency (CAOV3) | Potency (CASKI) | Potency (Es-2) | Potency (HeLa) | Potency (Hek293T) | Potency (JEG-3) | Potency (OV90) | Potency (PA-1) | Potency (SKOV3) | Potency (Tov-21-G) | Potency (Tov112D)

COC12CC3C(C(C)C1=CC(=O)O2)C(O)C(OC(C)=O)C1C(C)(C)C(OC(C)=O)CCC31C (stereo unspecified)
inactive: Potency (CAOV3) | Potency (CASKI) | Potency (Es-2) | Potency (HeLa) | Potency (Hek293T) | Potency (JEG-3) | Potency (OV90) | Potency (PA-1) | Potency (SKOV3) | Potency (Tov-21-G) | Potency (Tov112D)

C=C1CC[C@@H]2[C@](C)(CO[C@@H]3O[C@H](CO)[C@@H](O)[C@H](O)[C@H]3O)CCC[C@@]2(C)[C@@H]1CCC1=CCOC1=O
inactive: Potency (CAOV3) | Potency (CASKI) | Potency (Es-2) | Potency (HeLa) | Potency (Hek293T) | Potency (JEG-3) | Potency (OV90) | Potency (PA-1) | Potency (SKOV3) | Potency (Tov-21-G) | Potency (Tov112D)
